39 molecules from PubChem BioAssay (NCATS) can be followed below.

Records with an inconclusive call do not appear. Entries that show only a call come without a potency. The source made the active and inactive calls. Calls follow the shape of the dose curve; as a rule, active = well fitted inhibition curve with a large enough effect; inconclusive = small, poorly fitted or top-dose-only effect; inactive = flat fitted curve, though single readings scatter.
Also: nearly all actives have a fitted effect of over 65% in size.
Potency is read from the fitted curve at half-maximal effect.

Sequence of Phospholipid hydroperoxide glutathione peroxidase GPX4 (Homo sapiens) (P36969 whole entry, looked up): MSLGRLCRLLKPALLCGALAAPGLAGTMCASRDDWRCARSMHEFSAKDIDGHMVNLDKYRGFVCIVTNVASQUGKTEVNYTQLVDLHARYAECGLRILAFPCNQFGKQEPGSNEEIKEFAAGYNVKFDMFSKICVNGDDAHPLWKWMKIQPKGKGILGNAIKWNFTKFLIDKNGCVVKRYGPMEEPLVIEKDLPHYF
Sequence of Glutathione peroxidase 1 (Homo sapiens) (P07203 whole entry, looked up): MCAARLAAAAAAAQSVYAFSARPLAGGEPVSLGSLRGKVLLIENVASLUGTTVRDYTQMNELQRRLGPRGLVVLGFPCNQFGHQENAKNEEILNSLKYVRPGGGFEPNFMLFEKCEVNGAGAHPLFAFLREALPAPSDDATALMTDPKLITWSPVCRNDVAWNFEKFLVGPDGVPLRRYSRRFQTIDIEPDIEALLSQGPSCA

One test has as its target Glutathione peroxidase 1 (Homo sapiens) (UniProt P07203). The experiment in a line: Primary qHTS Assay for Inhibitors of Recombinant Selenoprotein Glutathione Peroxidase 1 (GPX1) (AID 1845191). As to conditions: recombinant GPX1, GR-coupled NADPH fluorescence, 15 min; series mostly up to 48.8 µM. Put shortly:
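GR-coupled readout: NADPH consumption tracked by fluorescence, ex 340/em 450 nm, at t=0 and after 15 min at RT. Final mix 10 nM GPX1, 1 mM GSH, 0.5 mM CHP, 0.5 mM NADPH, 100 nM GR, 0.01% BSA, following 30 min enzyme–compound preincubation.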
(In general: In qHTS, concentration-response curves come from the screen itself.)
As for `O=S(=O)(N[C@H]1CCCC[C@@H]1N1CCOCC1)c1ccc(Cl)cc1`, the Potency result is “inactive”.

Take `Cc1ccnc(NC(=O)C(C)c2cccc(C(=O)c3ccccc3)c2)c1` (stereo not drawn): the Potency entry was “inactive”.

Regarding `NC(N)=N/N=C/c1ccccc1Cl`, the Potency result was “inactive”.

In the case of `CNCCCC1(c2ccccc2)OC(C)(C)c2ccccc21` (stereo not drawn), the Potency result was “inactive”.

Turning to `C=C1C(=O)O[C@@H]2C[C@H](C)C3=CC(=O)[C@H](O)[C@@]3(C)C[C@H]12`, the Potency entry was “inactive”.

Take `CC(C)/C=C1\NC(=O)C(C(C)C)n2c1nc1ccccc1c2=O` (stereo not drawn): the Potency entry is “inactive”.

`CC/C=C\CC1C(=O)C=CC1(CCCCC1CCC(=O)O1)OC(C)=O` (stereo not drawn): the Potency result is “inactive”.

For `COc1ccc(CN2CCN(C(=O)CCNC(=O)c3ccc(C(C)(C)C)cc3)CC2)cc1`, the Potency entry was “inactive”.

On to `C=C1C(=O)O[C@H]2C3=C(C)CCC[C@]3(C)C(=O)C[C@@H]12`, for which the Potency entry is “inactive”.

Regarding `NC(=O)c1nc(Nc2ccccc2)sc1NC(=O)C1CCCCC1`, the Potency entry was “inactive”.

Take `CCOC(=O)c1cnc2ccc(-c3cncc(NS(=O)(=O)c4ccccc4)c3)cn12`: the Potency entry was “inactive”.

Take `Oc1ccc(-c2cnc3ccc(NCc4ccco4)nn23)cc1`: the Potency entry is “inactive”.

In the case of `Fc1ccc(-c2cncc(CN3CCN(c4cccc5c4OCCO5)CC3)c2)cc1`, the Potency entry is “inactive”.

In the case of `N#Cc1ccc2ncnc(NCCc3ccccc3)c2c1`, the Potency result is “inactive”.

With `CCn1c(=O)n([C@H]2CCCN(c3nccc(-c4cc5ccccc5o4)n3)C2)c2ccccc21`, the Potency entry is “inactive”.

`C=C(CCC1C(C)(O)CCC2C(C)(C)C(O)CCC12C)C(O)CO` (stereo not drawn): the Potency result was “inactive”.

As to `COc1cc(O)c2c(c1)C1OC1C[C@H](O)[C@H](O)C(=O)/C=C\C[C@H](C)OC2=O` (stereo partly drawn), the Potency result was “inactive”.

On to `C=C1C(=O)O[C@H]2C1CCC(C)=C1C(=O)C=C(C)[C@@]12O` (stereo partly drawn), for which the Potency entry was “inactive”.

With `CC(=O)OC1CC(O)(C(C)C)C2C(OC(=O)c3ccc(O)cc3)C=C(C)C(=O)CC12C` (stereo not drawn), the Potency result is “inactive”.

Turning to `Cc1ccc(NC(=O)N2CCN(c3nc(N)nc4sc(-c5cccnc5)nc34)CC2)cc1`, the Potency is 14.3 µM (active).

Take `C=C[C@]1(C)C[C@H](O)[C@H]2C(=C)C(=O)O[C@@H]2[C@H]1C(=C)CO`: the Potency result is “inactive”.

On to `C#CCOc1ccc2c(c1)c(-c1ccc(C(C)C)cc1)nc(=O)n2C(C)C`, for which the Potency result was “inactive”.

In the case of `CNCc1cc(-c2ccccc2F)n(S(=O)(=O)c2cccnc2)c1`, the Potency entry is “inactive”.

Consider `C=C1C(=O)OC2/C=C(\COC(C)=O)CC/C=C(\C=O)CC(OC(=O)C(C)CC)C12` (stereo not drawn), for which the Potency result was “inactive”.

As for `CCC(C)CNCC(=O)N1CCc2sccc2C1COc1cccc(C)c1` (stereo not drawn), the Potency entry was “inactive”.

Take `N[C@@H]1c2cccnc2[C@H](OC(=O)N2CCC(n3c(=O)[nH]c4ncccc43)CC2)CC[C@H]1c1cccc(F)c1F`: the Potency entry is “inactive”.

For `Cn1cc(-c2ccc(F)c(C(F)(F)F)c2)nc1C1CCN(c2ncnc3[nH]ncc23)CC1`, the Potency result is “inactive”.

For the molecule `C=C1C(=O)O[C@@H]2[C@H]1CCC(C)=C(CCC(=O)O)[C@@]2(C)O`, the Potency result was “inactive”.

With `CNc1cccc(CCOc2ccc3c(c2)CN(CC(F)(F)F)C(=O)[C@H](CC(=O)O)C3)n1`, the Potency result was “inactive”.

On to `CC(CCC1(O)OC2CC3C4CC=C5CC(O[C@@H]6O[C@H](CO)[C@@H](O[C@@H]7O[C@@H](C)[C@H](O)[C@@H](O)[C@H]7O)[C@H](O)[C@H]6O[C@@H]6O[C@@H](C)[C@H](O)[C@@H](O)[C@H]6O)CCC5(C)C4CCC3(C)C2C1C)CO[C@@H]1O[C@H](CO)[C@@H](O)[C@H](O)[C@H]1O` (stereo partly drawn), for which the Potency entry was “inactive”.

`Cc1cc(C(=O)Cn2cc(C#N)ccc2=O)c(C)n1Cc1ccccc1`: the Potency result is “inactive”.

As for `Nc1ncnc2c1nc(Cl)n2C1OC2COP(=O)(O)OC2C1O` (stereo not drawn), the Potency result is “inactive”.

On to `CCCC(CCC)C(=O)NCc1ccc2c(cnn2-c2ccccc2OC)c1`, for which the Potency entry is “inactive”.

For the molecule `CNC(=O)c1cc(Oc2ccc(NC(=O)c3cccc(C(F)(F)F)c3)cc2)ccn1`, the Potency entry was “inactive”.

Take `O=C1Nc2nc(-c3c(O)cccc3OCC3CC3)cc([C@@H]3CCCNC3)c2CO1`: the Potency entry was “inactive”.

On to `CC1(C)C2CCC(CO[C@@H]3O[C@H](CO[C@@H]4OC[C@](O)(CO)[C@H]4O)[C@@H](O)[C@H](O)[C@H]3O)C1C2` (stereo partly drawn), for which the Potency result is “inactive”.

As for `COc1ccc(S(=O)(=O)N2CCC[C@H]2C(=O)Nc2cc(C)cc(C)c2)cc1`, the Potency result was “inactive”.

As to `Cc1ccccc1C(C(=O)NC1CCCCC1)N(C(=O)Cn1cnc2ccccc21)c1cccc(F)c1` (stereo not drawn), the Potency entry is “inactive”.

As for `CN(C)CCOC(C)(c1ccccc1)c1ccc(Cl)cc1` (stereo not drawn), the Potency entry is “inactive”.

Another test has as its target Phospholipid hydroperoxide glutathione peroxidase GPX4 (Homo sapiens) (UniProt P36969). The experiment in a line: Primary qHTS Assay for Inhibitors of Recombinant Selenoprotein Glutathione Peroxidase 4 (GPX4) (AID 1845192). As to conditions: recombinant GPX4, GR-coupled NADPH fluorescence, 15 min; series mostly up to 50 µM. The gist of the method: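 Steps: GPX4 plus compound, 30 min RT; add GR/GSH/NADPH master mix; start with cumene hydroperoxide; read 340/450 nm fluorescence at 0 and 15 min. Finals were 200 nM GPX4, 1 mM GSH, 0.5 mM CHP, 0.5 mM NADPH, 100 nM GR.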
Take `O=S(=O)(N[C@H]1CCCC[C@@H]1N1CCOCC1)c1ccc(Cl)cc1`: the Potency result was “inactive”.

For `Cc1ccnc(NC(=O)C(C)c2cccc(C(=O)c3ccccc3)c2)c1` (stereo not drawn), the Potency result is “inactive”.

Regarding `NC(N)=N/N=C/c1ccccc1Cl`, the Potency result is “inactive”.

`CNCCCC1(c2ccccc2)OC(C)(C)c2ccccc21` (stereo not drawn): the Potency entry was “inactive”.

With `C=C1C(=O)O[C@@H]2C[C@H](C)C3=CC(=O)[C@H](O)[C@@]3(C)C[C@H]12`, the Potency entry is “inactive”.

`CC(C)/C=C1\NC(=O)C(C(C)C)n2c1nc1ccccc1c2=O` (stereo not drawn): the Potency entry was “inactive”.

`CC/C=C\CC1C(=O)C=CC1(CCCCC1CCC(=O)O1)OC(C)=O` (stereo not drawn): the Potency result was “inactive”.

`COc1ccc(CN2CCN(C(=O)CCNC(=O)c3ccc(C(C)(C)C)cc3)CC2)cc1`: the Potency result was “inactive”.

For `C=C1C(=O)O[C@H]2C3=C(C)CCC[C@]3(C)C(=O)C[C@@H]12`, the Potency result is “inactive”.

Regarding `NC(=O)c1nc(Nc2ccccc2)sc1NC(=O)C1CCCCC1`, the Potency entry was “inactive”.

On to `CCOC(=O)c1cnc2ccc(-c3cncc(NS(=O)(=O)c4ccccc4)c3)cn12`, for which the Potency result is “inactive”.

For `Oc1ccc(-c2cnc3ccc(NCc4ccco4)nn23)cc1`, the Potency result is “inactive”.

Take `Fc1ccc(-c2cncc(CN3CCN(c4cccc5c4OCCO5)CC3)c2)cc1`: the Potency entry is “inactive”.

Turning to `N#Cc1ccc2ncnc(NCCc3ccccc3)c2c1`, the Potency entry is “inactive”.

Take `CCn1c(=O)n([C@H]2CCCN(c3nccc(-c4cc5ccccc5o4)n3)C2)c2ccccc21`: the Potency result is “inactive”.

Consider `C=C(CCC1C(C)(O)CCC2C(C)(C)C(O)CCC12C)C(O)CO` (stereo not drawn), for which the Potency result was “inactive”.

In the case of `COc1cc(O)c2c(c1)C1OC1C[C@H](O)[C@H](O)C(=O)/C=C\C[C@H](C)OC2=O` (stereo partly drawn), the Potency entry is “inactive”.

As for `C=C1C(=O)O[C@H]2C1CCC(C)=C1C(=O)C=C(C)[C@@]12O` (stereo partly drawn), the Potency result was “inactive”.

Turning to `CC(=O)OC1CC(O)(C(C)C)C2C(OC(=O)c3ccc(O)cc3)C=C(C)C(=O)CC12C` (stereo not drawn), the Potency result was “inactive”.

Turning to `Cc1ccc(NC(=O)N2CCN(c3nc(N)nc4sc(-c5cccnc5)nc34)CC2)cc1`, the Potency was 2.55 µM (active).

Take `C=C[C@]1(C)C[C@H](O)[C@H]2C(=C)C(=O)O[C@@H]2[C@H]1C(=C)CO`: the Potency entry is “inactive”.

Consider `C#CCOc1ccc2c(c1)c(-c1ccc(C(C)C)cc1)nc(=O)n2C(C)C`, for which the Potency result is “inactive”.

For `CNCc1cc(-c2ccccc2F)n(S(=O)(=O)c2cccnc2)c1`, the Potency result is “inactive”.

On to `C=C1C(=O)OC2/C=C(\COC(C)=O)CC/C=C(\C=O)CC(OC(=O)C(C)CC)C12` (stereo not drawn), for which the Potency result was “inactive”.

For `CCC(C)CNCC(=O)N1CCc2sccc2C1COc1cccc(C)c1` (stereo not drawn), the Potency entry is “inactive”.

For `N[C@@H]1c2cccnc2[C@H](OC(=O)N2CCC(n3c(=O)[nH]c4ncccc43)CC2)CC[C@H]1c1cccc(F)c1F`, the Potency entry is “inactive”.

On to `Cn1cc(-c2ccc(F)c(C(F)(F)F)c2)nc1C1CCN(c2ncnc3[nH]ncc23)CC1`, for which the Potency result is “inactive”.

Consider `C=C1C(=O)O[C@@H]2[C@H]1CCC(C)=C(CCC(=O)O)[C@@]2(C)O`, for which the Potency entry is “inactive”.

On to `CNc1cccc(CCOc2ccc3c(c2)CN(CC(F)(F)F)C(=O)[C@H](CC(=O)O)C3)n1`, for which the Potency entry was “inactive”.

As for `CC(CCC1(O)OC2CC3C4CC=C5CC(O[C@@H]6O[C@H](CO)[C@@H](O[C@@H]7O[C@@H](C)[C@H](O)[C@@H](O)[C@H]7O)[C@H](O)[C@H]6O[C@@H]6O[C@@H](C)[C@H](O)[C@@H](O)[C@H]6O)CCC5(C)C4CCC3(C)C2C1C)CO[C@@H]1O[C@H](CO)[C@@H](O)[C@H](O)[C@H]1O` (stereo partly drawn), the Potency result is “inactive”.

For `Cc1cc(C(=O)Cn2cc(C#N)ccc2=O)c(C)n1Cc1ccccc1`, the Potency result is “inactive”.

With `Nc1ncnc2c1nc(Cl)n2C1OC2COP(=O)(O)OC2C1O` (stereo not drawn), the Potency result was “inactive”.

As to `CCCC(CCC)C(=O)NCc1ccc2c(cnn2-c2ccccc2OC)c1`, the Potency result is “inactive”.

As for `CNC(=O)c1cc(Oc2ccc(NC(=O)c3cccc(C(F)(F)F)c3)cc2)ccn1`, the Potency result is “inactive”.

On to `O=C1Nc2nc(-c3c(O)cccc3OCC3CC3)cc([C@@H]3CCCNC3)c2CO1`, for which the Potency entry is “inactive”.

For `CC1(C)C2CCC(CO[C@@H]3O[C@H](CO[C@@H]4OC[C@](O)(CO)[C@H]4O)[C@@H](O)[C@H](O)[C@H]3O)C1C2` (stereo partly drawn), the Potency entry is “inactive”.

As to `COc1ccc(S(=O)(=O)N2CCC[C@H]2C(=O)Nc2cc(C)cc(C)c2)cc1`, the Potency entry is “inactive”.

For `Cc1ccccc1C(C(=O)NC1CCCCC1)N(C(=O)Cn1cnc2ccccc21)c1cccc(F)c1` (stereo not drawn), the Potency entry is “inactive”.

For `CN(C)CCOC(C)(c1ccccc1)c1ccc(Cl)cc1` (stereo not drawn), the Potency entry was “inactive”.
